Dicer processing = inhibitors of human Dicer processing of pre-microRNA; AID 1347074; actives 6% (n = 47,000); cat-ELCCA pre-miR-21 Dicer processing, chemiluminescence; stronger effect = higher value; z-score at 25 µM; Q9UPY3; in the data active = z-score above about 3, passing the limit was not always enough;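 note: plate controls were vehicle for no effect and no enzyme for full effect; higher signal means more uncleaved substrate so more Dicer inhibition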
Starred values were filed as active, the others as inactive. This is one part of a sample in which hits are shown more often than they occur.

SMILES | Dicer processing
CNC(=S)N/N=C/c1ccc(N(C)CCC#N)cc1 | -0.05
CCCOC(=O)C1=C(C)NC2=C(C(=O)CC(C)(C)C2)C1c1ccccc1 (configuration not stated) | 2.58
CCn1c2ccccc2c2cc([N+](=O)[O-])ccc21 | -0.68
O=C(c1cccs1)c1cn(CC(=O)N2CCOCC2)c2ccccc12 | 0.7
CCCCC1(COC(=O)Nc2cccc(Cl)c2)C(=O)N(c2ccccc2)N(c2ccccc2)C1=O | 1.83
Cc1nc2c(cnn2-c2ccccc2)c(=O)n1/N=C/c1ccc(Cl)cc1 | 3.18*
O=C1C(=O)N(Cc2ccccc2)c2ccccc21 | -0.23
O=C(/C=C/Sc1ccc(C(F)(F)F)cn1)c1ccc(F)cc1 | -0.98
Cc1cc(Cl)ccc1NC(c1cccnc1)c1ccc2cccnc2c1O (configuration not stated) | 11.3*
CCC(C)OC(=O)C(C)Oc1ccc2c(=O)c(-c3ccc(Cl)cc3)coc2c1 (configuration not stated) | -0.61
Cc1cc(Cc2cccs2)c(=O)[nH]n1 | 1.37
Cc1c(Cl)cccc1Nc1n[nH]c(=S)s1 | 0.45
Cc1ccc2ccc(C(Nc3ccccn3)c3ccc(Cl)cc3)c(O)c2n1 (configuration not stated) | 4.77*
CC(=O)c1cc2cc(Cl)cc(Cl)c2o1 | 1.03
COc1ccc(CN2CCN(Cc3c[nH]c4ccccc34)CC2)c(OC)c1 | 2.44
O=C(ON/C=N/c1ncc(-c2ccc(Br)s2)s1)c1ccc([N+](=O)[O-])cc1 | 0.29
CCOCCOC(=O)C1=C(C)NC2=C(C(=O)CCC2)C1c1cccc(O)c1 (configuration not stated) | -0.32
COc1ccc(C(=O)/C=C/Sc2cc(Cl)ccc2Cl)cc1 | -0.17
COc1cccc2c1OC(c1ccccc1)N1N=C(c3ccccc3O)CC21 (configuration not stated) | 1.53
COC(=O)C1=C(O)CSC1=Nc1ccc(F)cc1 | 5.11*
COc1ccc(C2Oc3ccccc3C3CC(c4ccc(C)o4)=NN32)cc1OC (configuration not stated) | -1.98
CN1CCN(CC(=O)N2CCc3ccccc32)CC1 | 1.62
CCOC(=O)c1cnc2cc(OC)ccc2c1Cl | 0.84
N#Cc1nc(-c2ccccc2)oc1NCc1ccccc1 | 6.36*
COc1cccc(N2CC(=O)Nc3c(sc4nc(C)cc(C)c34)C2=O)c1 | 1.52
SMILES | Dicer processing
CC1=C(C(=O)OCC2CCCO2)C(c2ccc3c(c2)OCO3)C2=C(CC(C)(C)CC2=O)N1 (configuration not stated) | 1.42
COC(=O)C1=C(O)CSC1=Nc1ccccc1 | 0.42
O=C1C(=O)N(CCCN2CCOCC2)C(c2ccccc2)/C1=C(\O)c1ccccc1 (configuration not stated) | 0.77
Cc1cccn2cc(-c3cccc(S(=O)(=O)N4CC(C)CC(C)C4)c3)nc12 (configuration not stated) | 0.16
C=CCOc1ccc(C2c3c(oc4ccccc4c3=O)C(=O)N2c2nnc(C)s2)cc1OCC (configuration not stated) | -0.21
Cc1ccc2ccc(C(Nc3ccccn3)c3cccc(Cl)c3)c(O)c2n1 (configuration not stated) | 15.9*
COc1cc2nc(-c3cccc(C)c3)oc(=O)c2cc1OC | 1.66
COc1cccc2c1OC(CCSC)N1N=C(c3cc(C)ccc3O)CC21 (configuration not stated) | -0.7
COc1ccc2[nH]c(C)c(CN3CCCC3)c(=O)c2c1 | 0.96
Cc1nc(-c2nnc(Sc3ccc(C(F)(F)F)cc3[N+](=O)[O-])n2C)cs1 | -0.07
c1ccc(-c2nnc3sc(-c4ccco4)nn23)cc1 | 3.01*
Cc1cc(C)c(S(=O)(=O)N2CCN(Cc3ccc4c(c3)OCO4)CC2)c(C)c1 | -1.27
CCOc1cc(C(Nc2ccccn2)c2ccc3cccnc3c2O)ccc1O (configuration not stated) | 11.2
C=CCN1C(=O)C2(/C(=C(/O)c3ccc(F)cc3)C(=O)C(=O)N2CCCN(C)C)c2ccccc21 (configuration not stated) | 2.09
Cc1[nH]n(-c2ccccc2)c(=O)c1N=Nc1ccc(N2CCOCC2)cc1 | 1.47
CCOc1cc(C2Nc3ccccc3-c3nnc(SC)nc3O2)ccc1O (configuration not stated) | 5.03*
CCCN1CNc2c(c(=O)n(C)c(=O)n2C)C1 | 0.77
N=C(N)COc1ccccc1Cl | 0.29
Cc1ccc2oc(=O)n(CC(=O)O)c2c1 | 1.29
Nc1nc2ncc(-c3ccccc3)c(N)n2n1 | -0.01
O=C(O)c1ccc(Cl)cc1C(=O)O | 0.71
CCC1CC(C)(c2csc(Nc3ccc(C)cc3)n2)OC1=O (configuration not stated) | 0.11
O=C(/C=C1\OC(=O)c2ccccc21)Oc1cc(Cl)cc(Cl)c1 | 0.8
O=C(Cn1c(=O)oc2ccccc21)Nc1nnc(SCc2ccccc2)s1 | 3.04*
Cn1ncc(C(=O)NN)c1-n1cccc1 | 0.36
SMILES | Dicer processing
Cc1ccc(Cc2cc(-c3ccc(C)cc3)n[nH]c2=O)cc1 | -0.37
CC(=O)Nc1c(C)cc(Cl)cc1Cl | -0.62
CCCOCC1CC2(CC(C)(c3csc(Nc4ccc(C)cc4)n3)OC2=O)C(=O)O1 (configuration not stated) | 1.3
Fc1ccc(Oc2ccc3nnc(-c4ccccc4)n3n2)cc1 | 0.04
NC1=NC(c2ccccc2)n2c(nc3ccccc32)N1 (configuration not stated) | 2.18
CN(C(=O)c1ccc2c(c1)CCO2)C(C)(C)C | -0.86
CCOc1nc2c(c(-c3ccc(OC)cc3)c1C#N)Cc1ccccc1-2 | -1.64
CCOC(=O)c1sc(SC)c2c1CC/C(=C\N(C)C)C2=O | -6.98
C=CCc1ccccc1OCc1cccc(C(=O)O)c1 | 2.35
CC(C)NC(=O)Nc1n[nH]c(Nc2ccc(Cl)cc2)n1 | 11.5*
O=c1c2c(n3nnnc3n1Cc1ccccc1)-c1ccccc1CC21CCCCC1 | 3.21*
c1ccc(Sc2ncnc3ccsc23)nc1 | -0.36
O=C1NC(=S)S/C1=C/c1ccc(Sc2ccc(C(F)(F)F)cn2)c([N+](=O)[O-])c1 | 3.42*
O=C(O)c1coc2c1/C(=N/N1CCCCC1)CCC2 | 0.82
O=C(O)CCCCCCN=C1NC(=O)CS1 | -1.07
C=CCOC(=O)C1=C(C)Nc2nc3ccccc3n2C1c1ccccc1 (configuration not stated) | -2.08
Cc1cccc(NC(c2cccc(O)c2)c2ccc3ccc(C)nc3c2O)n1 (configuration not stated) | 0.83
CCOC(=O)c1cnc2ccc(OC)cc2c1Cl | -0.1
CCOc1cc(C2Nc3ccccc3-c3cc(C)nn32)ccc1O (configuration not stated) | 0.18
O=C1CC2(CCCCC2)CC(=O)N1c1ccc(I)cc1F | -0.41
CC(=O)N1N=C(c2ccc(C)cc2)OC1c1cccnc1 (configuration not stated) | 0.44
Cc1nc2ccccn2c1-c1csc(Nc2cccc(O)c2)n1 | 6.5*
O=C(O)CCC(=O)CCC(=O)c1ccc(F)cc1 | -2.3
CC1CCN(Cc2c(O)ccc3c2oc(=O)c2ccccc23)CC1 | 3.46*

Screening data (PubChem BioAssay)
